Data on 20 compounds can be found in PubChem BioAssay (Tox21).

Assay [1] can be described thus: qHTS RealTime-Glo MT Cell Viability Assay in HEK293 cells - 16 hour (AID 1224872). Note: nearly all actives have a fitted effect of over 50% in size. Note: potency is the fitted concentration of half-maximal effect. In outline:
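Viability tracked continuously by luminescence as live cells reduce a prosubstrate for NanoLuc; HEK293 cells preincubated 5 h, compound-treated at 37 C, and read at 0, 8, 16, 24, 32 and 40 h.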
(In general: qHTS replaces the single test concentration by a dilution series.)

Assay [2] can be described thus: qHTS RealTime-Glo MT Cell Viability Assay in HepG2 cells - 8 hour (AID 1224873). Note: nearly all actives have a fitted effect of over 55% in size. In outline:
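HepG2 cells mixed with RealTime-Glo MT reagents (NanoLuc plus cell-permeant prosubstrate) were seeded at 600 cells/well, incubated 5 h at 37 C/5% CO2, then pinned with compounds in DMSO; nonlytic luminescence tracked viability during 40 h treatment.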

The nature of assay [3]: qHTS RealTime-Glo MT Cell Viability Assay in HEK293 cells - 40 hour (AID 1224874). Note: nearly all actives have a fitted effect of over 50% in size. Note: potency is the fitted concentration of half-maximal effect. The note with it: RealTime-Glo luminescence; max response: stronger effect = lower value. In outline: (§1)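 Kinetic, non-lysing viability readout. Seed HEK293 (600/well) with reagent, incubate 5 h at 37 C/5% CO2, pin 23 nL compound in DMSO, incubate at 37 C, read luminescence at 0, 8, 16, 24, 32, 40 h.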

The nature of assay [4]: A CellTox Green Cytotoxicity Assay to monitor cytotoxicity in HEK293 cells - 24 hour (AID 1224875). Note: nearly all actives have a fitted effect of over 45% in size. Note: potency is the fitted concentration of half-maximal effect. The essentials:
(§2)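 Real-time, in one plate: 600 HEK293 cells/well with dead-cell DNA dye, pinned compound after 5 h, 37 C incubation over 40 h; viable cells give no appreciable fluorescence.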

Assay [5] in a line: qHTS RealTime-Glo MT Cell Viability Assay in HepG2 cells - 32 hour (AID 1224877). Note: nearly all actives have a fitted effect of over 55% in size. In outline: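 Viability was tracked continuously by NanoLuc luminescence from prosubstrate reduced by living HepG2 cells, at successive time points over 40 h of compound exposure. Cells with reagent were preincubated 5 h at 37 °C before compound addition.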
Assay [6] is described as follows: A CellTox Green Cytotoxicity Assay to monitor cytotoxicity in HepG2 cells - 24 hour (AID 1224878). Note: nearly all actives have a fitted effect of over 45% in size. Note: potency is the fitted concentration of half-maximal effect. In outline:
(§3)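 Cytotoxicity was tracked as dead-cell DNA fluorescence in HepG2 cells treated with test compounds at 37 C; each time-point value comes from one kinetic series spanning 0, 8, 16, 24, 32 and 40 h.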

A short description of assay [7]: A CellTox Green Cytotoxicity Assay to monitor cytotoxicity in HepG2 cells - 40 hour (AID 1224879). Note: nearly all actives have a fitted effect of over 40% in size. Note: potency is the fitted concentration of half-maximal effect. The essentials:
as §3

Assay [8] in a line: qHTS RealTime-Glo MT Cell Viability Assay in HEK293 cells - 0 hour (AID 1224880). Note: top concentration of the series differs between compounds; nearly all actives have a fitted effect of over 45% in size. The essentials:
as §1

Assay [9] is described as follows: A CellTox Green Cytotoxicity Assay to monitor cytotoxicity in HEK293 cells - 32 hour (AID 1224881). Note: nearly all actives have a fitted effect of over 40% in size. Note: potency is the fitted concentration of half-maximal effect. In outline:
as §2

The nature of assay [10]: A CellTox Green Cytotoxicity Assay to monitor cytotoxicity in HepG2 cells - 16 hour (AID 1224876). Note: nearly all actives have a fitted effect of over 45% in size. Note: potency is the fitted concentration of half-maximal effect. In outline:
as §3

Each structure is given as a SMILES string. Records with an inconclusive call do not appear. Values without a mark were called inactive. Activity calls are given as the source filed them. Calls come from the whole dose curve; as a rule, active = well fitted curve in the direction sought with a large enough effect in the repeat runs; inconclusive = weak or mixed curves; inactive = no such curve, though single readings can be large; an effect the other way counts as inactive or inconclusive.
% is set by controls: 0 for no effect and ±100 for the full control effect.

Take `CCCCNc1cc(C(=O)O)cc(S(N)(=O)=O)c1Oc1ccccc1`: the Potency result in assay [1], in assay [4], in [5], in assay [6], in assay [7] and in [9] was “inactive” each time. The compound was classed as inactive in [2] and in [8]. In addition, the max response in [3] was 0.323%.

With `CC1=C(O)C(=O)OC1C` (centres undefined), the Potency entry in assay [1], in [4], in assay [10], in assay [5], in assay [7] and in assay [9] was “inactive” each time. In addition, the compound was called inactive in assay [2] and in assay [8]. The max response in [3] is 1.31%.

For the compound `CC(C)OC(C)C`, the Potency entry in assay [1], in [4], in assay [5], in assay [6], in assay [7] and in assay [9] was “inactive” each time. The compound was called inactive in [2] and in assay [8]. Further, the max response in assay [3] was 20.1%.

For `CCCCCCCCCC#N`, the Potency result in [1], in assay [4], in [10], in [5] and in assay [9] was “inactive” in each case. Also, the compound was called inactive in assay [2] and in assay [8]. Besides, the max response in [3] was 0.388%.

For the compound `O=c1[nH]c(=O)n([C@H]2C[C@H](O)[C@@H](CO)O2)cc1C(F)(F)F`, the Potency result in assay [1], in assay [4], in assay [10], in assay [5] and in [9] was “inactive” in each case. For the same compound, the outcome in assay [2] and in assay [8] was inactive. In addition, the max response in assay [3] was -15%. Further, in assay [7], the Potency was 19 µM (active).

Take `CCCNC(C)(C)COC(=O)c1ccccc1`: the Potency result in [1], in assay [4], in [5], in assay [6], in assay [7] and in [9] was “inactive” throughout. Also, the outcome in [2] and in assay [8] was inactive. Besides, the max response in assay [3] is 2.27%.

Consider `CC(C)C(=O)OCC(C)(C)C(O)C(C)C` (centres undefined), for which the Potency result in [1], in [4], in [10], in [5], in assay [7] and in assay [9] was “inactive” in each case. The outcome in assay [2] and in assay [8] was inactive. The max response in assay [3] was 8.54%.

Consider `O=c1[nH]cnc2c1ncn2[C@@H]1O[C@H](CO)[C@@H](O)[C@H]1O`, for which the Potency result in assay [1], in assay [4], in assay [10], in assay [5], in assay [7] and in assay [9] was “inactive” in each case. In addition, the compound was called inactive in assay [2] and in assay [8]. Also, the max response in assay [3] is 1.22%.

With `CC(C)CC(=O)OCc1ccccc1`, the Potency result in assay [1], in [4], in assay [5], in assay [7] and in assay [9] was “inactive” each time. In addition, the compound was called inactive in [2] and in assay [8]. Besides, the max response in assay [3] is 3.51%.

With `Cc1ccc(C=O)s1`, the Potency entry in assay [1] and in [5] was “inactive” each time. The call in assay [2] was inactive. Moreover, the max response in assay [3] was 5.96%. Further, the Potency in assay [4] is 43.6 µM (active); in assay [10], 27.5 µM (active); in [7] it was 27.5 µM (active); in [9], 43.6 µM (active).

With `C=CCc1cc(OC)c(O)c(C(=O)NCCO)c1`, the Potency entry in assay [1], in assay [4], in [5], in [6], in [7] and in assay [9] was “inactive” throughout. In addition, the result in assay [2] was inactive. In assay [3], the max response is 15.9%.

In the case of `CN(C)CC[C@@H](c1ccc(Cl)cc1)c1ccccn1`, the Potency result in assay [1], in assay [4], in [5], in assay [6], in assay [7] and in assay [9] was “inactive” in each case. Moreover, the result in assay [2] and in assay [8] was inactive. Besides, the max response in assay [3] was -0.584%.

For `CC(C)C(=O)OC/C=C/c1ccccc1`, the Potency entry in assay [1], in assay [4], in assay [10], in assay [5] and in assay [9] was “inactive” throughout. The compound was called inactive in assay [2] and in assay [8]. Moreover, in [3], the max response was -2.31%.

Regarding `COC(=O)/C=C(/C)N`, the Potency entry in [1], in [4], in assay [5], in assay [6], in assay [7] and in assay [9] was “inactive” throughout. For the same compound, the call in assay [2] and in assay [8] was inactive. Besides, in [3], the max response was 5.09%.

Regarding `CCCCCCCCCC/C=C/C#N`, the Potency result in assay [1], in [4], in [5], in assay [6], in [7] and in [9] was “inactive” throughout. In addition, the call in assay [2] and in [8] was inactive. In addition, the max response in [3] was 4.49%.

`C=CCCCCCCCCO`: the Potency entry in assay [1], in assay [10] and in [5] was “inactive” throughout. Further, the compound was called inactive in assay [2] and in assay [8]. For the same compound, in [3], the max response was -15.3%.

As for `CCCCNC(=S)NCCCC`, the Potency entry in assay [1], in assay [10], in [5], in assay [6], in [7] and in assay [9] was “inactive” each time. Moreover, the compound was classed as inactive in assay [2] and in assay [8]. In [3], the max response is -21.7%.

Regarding `CC(C)=CCC[C@](C)(O)[C@@H]1CC=C(C)CC1`, the Potency result in assay [1] and in [5] was “inactive” each time. The call in [2] was inactive. The max response in assay [3] is -6.23%. The Potency in assay [10] and in assay [6] was 43.6 µM (active) each time.

Take `CCc1cc2cc(OC)c(OC)cc2c(Cc2ccccc2)n1`: the Potency in assay [1] and in assay [3] was 16.9 µM (active) throughout. Moreover, the outcome in assay [2] and in assay [8] was inactive. Besides, the Potency entry in [4], in [5] and in assay [9] was “inactive” throughout.

With `CC1=NN(c2cc(Cl)c(S(=O)(=O)O)cc2Cl)C(=O)C1N=Nc1ccc(S(=O)(=O)O)cc1` (centres undefined), the Potency entry in assay [1], in assay [4], in assay [5] and in assay [9] was “inactive” each time. Besides, the result in [2] was inactive. Also, the max response in assay [3] was 4.23%.
